Source: PubChem
In the library only some 3.7% were active in any assay of this set; here they are far more common.
HTT prom inh = inhibits huntingtin promoter activity; HEK293 HTT promoter firefly luciferase reporter, 24 h; Potency, µM (doses to about 57.5 µM), for the others: top-dose activity change, negative = inhibition, usual class: inhibitors; actives 0.93% (n = 48,000); AID 1508623; further: potency means the concentration at half of the fitted maximal effect; nearly all actives have a fitted effect of over 50% in size
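HEK293 Fluc reporter, 2,500 cells/well, 24 h pre-culture; cpds up to 57.5 uM final, 24 h 37 degrees C; Dual-Glo, 10 min RT; normalized vehicle = 0%, zero RLU = -100%.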
HTT-AS act = HTT-AS promoter activation | HEK293 HTT-AS promoter firefly luciferase reporter, 24 h; response scale: percent change from vehicle, -100% = no light | Potency, µM (doses to about 57.5 µM), inactives show at the top dose activity change, positive = activation, usual class: activators | actives 0.24% (n = 48,000); further: potency means the concentration at half of the fitted maximal effect; nearly all actives have a fitted effect of over 55% in size
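Firefly luciferase signal from promoter-reporter HEK293 cells was scaled between vehicle (0%) and zero RLU (-100%). Compounds were tested at final concentrations of up to 57.5 uM over 24 h at 37 degrees C. PTC124 at 50 uM final served as control inhibitor.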
GPR32 ag = GPR32 (DRV1) agonism, beta-arrestin recruitment | activation, % at 76.9 µM | O75388 | CHO-K1 GPR32 beta-arrestin PathHunter luminescence, 90 min; zero percent set by DMSO-only wells | actives 2.5% (n = 48,000) | AID 1346428;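 active means activation of at least 60% and not above a set upper limit, about 1 call in 100 departs from these limits; inconclusive means activation of 40% to 60%, or above that upper limit; inactive means activation under 40%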; further: 0% is about no effect
Target sequence (O75388 whole entry, looked up): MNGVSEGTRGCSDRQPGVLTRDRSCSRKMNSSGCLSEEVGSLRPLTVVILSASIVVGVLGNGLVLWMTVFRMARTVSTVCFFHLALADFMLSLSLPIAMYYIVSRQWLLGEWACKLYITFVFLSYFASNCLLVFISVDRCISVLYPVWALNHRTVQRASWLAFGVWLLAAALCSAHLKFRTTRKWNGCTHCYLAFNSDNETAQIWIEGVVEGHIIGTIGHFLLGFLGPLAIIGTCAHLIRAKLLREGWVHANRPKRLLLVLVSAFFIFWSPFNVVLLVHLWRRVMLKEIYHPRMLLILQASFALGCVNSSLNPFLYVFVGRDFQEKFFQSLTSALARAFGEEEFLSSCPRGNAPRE
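Step 1: seed CHO-K1 GPR32 beta-arrestin cells, 2,500/well, overnight at 37 °C. Step 2: add compounds, 90 min at 37 °C. Step 3: detection reagent, 1 h ambient, then luminescence.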
* = called active by the depositor; ? = inconclusive; · = no result shown; ! = not active in a repeat; [ ] = dose if it differs, or a comment. Unless noted, the call rests on the fitted dose curve; in most records, active means well fitted curve in the direction sought with a large enough effect; inconclusive means small, poorly fitted or top-dose-only effect, or another doubt; inactive means no such curve, though single readings can be large; an effect the other way counts as inactive or inconclusive.

SMILES	HTT prom inh	HTT-AS act	GPR32 ag
COc1cccc2c1C(=O)c1c(O)c3c(c(O)c1C2=O)C[C@@](O)(C(=O)CO)C[C@H]3O[C@H]1C[C@H](N)[C@H](O)[C@H](C)O1	?	-48%	·
CCOc1ccc(C(=O)Nc2ccc(S(=O)(=O)N(Cc3ccccc3)c3ccccc3)cc2)cc1	1.8µM*	-94%	-4
COc1ccc(-c2nc3scc(CCNS(=O)(=O)c4ccc(Oc5ccccc5)cc4)n3n2)cc1	-30%	-32%	-14
COc1ccccc1C(=O)NCCn1cc(SCC(=O)Nc2ccccc2F)c2ccccc21	?	-44%	37
Cc1ccnc(NS(=O)(=O)c2ccc(NC(=O)Nc3ccc(S(=O)(=O)Nc4nccc(C)n4)cc3)cc2)n1	2%	19%	·
COc1cc(C(CC(=O)Nc2ccc(Br)cn2)N2Cc3ccccc3C2=O)cc(OC)c1OC (configuration not stated)	-12%	-23%	18
COc1ccccc1-c1cc2nc(C)c(CCC(=O)NCCc3cccc(C)c3)c(C)n2n1	?	-60%	-2
CCOC(=O)C1CCCN(C(=O)c2cc3c(=O)n(C)c4ccccc4c3s2)C1 (configuration not stated)	?	-40%	103*
COc1ccc(C=Cc2cc(OC)c(OC)c(OC)c2)cc1NC(=O)[C@H](N)CO	-26%	-37%	·
Cc1ccc(S(=O)(=O)N2CCC(n3c(C)nc4cccnc43)CC2)c(C)c1	?	-36%	?
COCCc1ccc(OCC2CO2)cc1 (configuration not stated)	16%	3%	-7
CCC(Sc1nnc(C)n2c1cc1occc12)C(=O)Nc1ccccc1OC (configuration not stated)	-6%	-18%	-5
Cc1cc(C)c(NC(=O)CSc2nc3ccccc3c3nc(CCn4cncc4C)nn23)c(C)c1	?	-35%	15
Cc1cccc(-c2nc(SCc3cc(=O)c4c(C)cc(C)cc4[nH]3)n[nH]2)c1	-25%	-41%	116*
COc1cccc2cc(-c3nnc(Nc4c(F)cccc4F)s3)c(=O)oc12	79%	1µM*	5
Cc1cccc(C=NNc2cc(N3CCOCC3)nc(OCCc3ccccn3)n2)c1	?	-28%	·
O=C(Nc1cccnc1)N1CCC(Cc2cccc(Oc3ccc(C(F)(F)F)cn3)c2)CC1	?	-78%	·
CCCN(CCC)C(=O)c1c[nH]c2ccc(S(=O)(=O)N(C)c3ccc(OCC)cc3)cc2c1=O	-23%	-14%	-7
O=C(Nc1ccc(Br)cc1)c1ccc(Br)c(S(=O)(=O)N2CCCCC2)c1	13µM*	-26%	24
Cc1ccc(CSc2nc3ccc(NC(=O)COc4ccc(F)cc4)cc3s2)cc1	-3%	-4%	88*
Cc1ccc2c(=O)c3cccc(CC(=O)O)c3oc2c1C	?	-33%	·
CC1=C(C(=O)OCc2ccc(C)cc2)C(c2ccccc2F)CC(=O)N1 (configuration not stated)	?	-42%	67*
COc1ccc(-c2oc3c(CC=C(C)C)c(OC4O[C@H](CO)[C@@H](O)[C@H](O)[C@@H]4O)cc(O)c3c(=O)c2OC2O[C@@H](C)[C@H](O)[C@@H](O)[C@@H]2O)cc1 (some centres not stated)	-5%	-13%	·
CCOc1ccc(NC(=O)c2ccc(F)c(S(=O)(=O)N(CC)Cc3ccccc3)c2)cc1	2µM*	-40%	-11
O=C(NCc1cccnc1)C(=O)NCC(c1cccnc1)N1CCN(c2ccc(F)cc2)CC1 (configuration not stated)	?	-15%	5
SMILES	HTT prom inh	HTT-AS act	GPR32 ag
CN1C(=O)C(C)(C)c2cc(S(=O)(=O)NCc3ccc(C(=O)Nc4ccc(Cl)cc4)cc3)ccc21	18µM*	-60%	13
COc1ccc(CCNc2ncnc3c2cnn3-c2ccc(F)cc2)cc1	-6%	-20%	66*
Cc1cccc(CCNC(=O)c2cc3ccccn3n2)c1	·	·	101*
O=C(Nc1ccc(F)c(Cl)c1)C1CCN(S(=O)(=O)c2ccc3c(c2)CCCN3C(=O)C2CCC2)CC1	?	-18%	3
CCCCCNC(=O)c1cc2c(=O)n3ccccc3nc2n1C	71%	2µM*	-9
COCCn1c(-c2ccccc2)c(C)n2c3c(=O)n(C)c(=O)n(C)c3nc12	-18%	-22%	2
COc1ccc(CCNc2ncnc3c2nnn3C)cc1	?	-24%	31
CCOC(=O)c1ccc(N2C(=O)c3n[nH]c(-c4ccco4)c3C2c2ccc(F)cc2)cc1 (configuration not stated)	?	-57%	?
Cc1c(C(=O)OC2CCCCCC2)[nH]c2c1C(=O)CC(c1ccccc1)C2 (configuration not stated)	?	-25%	79*
CCOC(=O)c1cc(-c2ccccc2)n(CC(=O)Nc2ccccc2OCC)c1C	-5%	-6%	-11
COc1ccc(CC2C(=O)Nc3ccc(Br)cc32)cc1OC (configuration not stated)	-13%	-18%	-18
Cc1cc(Br)cc(C)c1NC(=O)c1cnc2ccccn2c1=O	36%	28µM*	-14
CCOc1cccc(-c2nc3ccccc3c(=O)o2)c1	13%	12%	80*
Cc1ccc(NC(=O)CSc2nccn2Cc2ccco2)cc1Cl	30%	13µM*	-5
CCOC(=O)C(O)c1ccccc1 (configuration not stated)	3%	1%	7
FC(F)c1nc2ccccc2n1-c1nc(N2CCOCC2)nc(N2CCOCC2)n1	?	-23%	·
COc1ccccc1NC(=O)c1cc2ccc3cccnc3c2[nH]1	57%	?	93*
O=C1N(Cc2ccccc2Cl)c2ccccc2C1(O)c1c[nH]c2ccccc12 (configuration not stated)	?	-39%	84*
O=C(O)[C@H](CC(=O)N1C[C@@H]2CCCC[C@H]2C1)Cc1ccccc1	13%	-4%	·
COc1ccc(OC)c(CNCc2c(C(=O)O)n(Cc3cccc(F)c3)c3cc(OC)ccc23)c1	-14%	-30%	5
C[C@@]12O[C@@H](C[C@]1(O)CO)n1c3ccccc3c3c4c(c5c6ccccc6n2c5c31)CNC4=O	?	-50%	·
Cc1cc2oc3c(c(=O)c2cc1C)C(c1ccc(C(C)C)cc1)N(c1nc(C)c(C)s1)C3=O (configuration not stated)	-8%	-8%	-1
CCOC(=O)c1ccc(OCC2c3cc(OC)c(OC)cc3CCN2C(=O)Cc2ccc(OC)c(OC)c2)cc1 (configuration not stated)	-15%	-17%	11
CC1CCN(C(=O)c2cc3c(=O)n(C)c4ccccc4c3s2)CC1	18%	15%	-7
CCc1ccc(NC(=O)N(Cc2ccc(C)cc2)Cc2cccn2-c2nnc(N3CCCC3=O)s2)cc1	-12%	-3%	-21
CC(C)(C)c1ccc(C(=O)Nc2ccc(OCc3cc(=O)n4ccsc4n3)cc2)cc1	-9%	-6%	87*
Cc1n[nH]c(C)c1S(=O)(=O)N(CC(=O)Nc1ccc(C(F)(F)F)cc1)c1ccc(C(C)C)cc1	?	-59%	12
COc1ccc(-c2nc(CSCC(=O)N3CCN(c4ccccc4)CC3)c(C)o2)cc1	?	-57%	-1
O=C1c2ccccc2-[n+]2ccc3c([nH]c4ccccc43)c21	?	-93%	·
Cc1cc2[nH]c(=O)c(=O)[nH]c2cc1S(=O)(=O)N1CCN(c2ccccc2F)CC1	12%	-6%	70*
